Reference: PubChem BioAssay AID1259400 (National Center for Advancing Translational Sciences (NCATS), 2018)
Where “and” joins values, the source holds several entries; their conditions need not be identical. Equal entries are not always repeated. Out of some 350,000 compounds screened, about 2,100 (0.6%) were called active. Roughly 1% stayed inconclusive and do not appear here.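 The calls were made as follows: active = activity change of -60% or lower, but not beyond a set lower limit; inconclusive = change between -60% and -40%, or beyond the set limit; inactive = change above -40%.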 The full list was thinned out, with actives kept by preference. More than one record can exist for a structure, and the calls need not agree.

Biological target: Relaxin receptor 1 (Homo sapiens) (UniProt Q9HBX9)
Assay: qHTS Assay for Antagonists of the Relaxin Receptor RXFP1
Settings: HEK293-RXFP1, relaxin-stimulated cAMP HTRF, 30 min; at 57.5 µM; stronger effect = lower value
% is scaled to controls: 0 for no effect and ±100 for the full control effect.

Chain of Relaxin receptor 1 (Homo sapiens) (Q9HBX9 whole entry, looked up): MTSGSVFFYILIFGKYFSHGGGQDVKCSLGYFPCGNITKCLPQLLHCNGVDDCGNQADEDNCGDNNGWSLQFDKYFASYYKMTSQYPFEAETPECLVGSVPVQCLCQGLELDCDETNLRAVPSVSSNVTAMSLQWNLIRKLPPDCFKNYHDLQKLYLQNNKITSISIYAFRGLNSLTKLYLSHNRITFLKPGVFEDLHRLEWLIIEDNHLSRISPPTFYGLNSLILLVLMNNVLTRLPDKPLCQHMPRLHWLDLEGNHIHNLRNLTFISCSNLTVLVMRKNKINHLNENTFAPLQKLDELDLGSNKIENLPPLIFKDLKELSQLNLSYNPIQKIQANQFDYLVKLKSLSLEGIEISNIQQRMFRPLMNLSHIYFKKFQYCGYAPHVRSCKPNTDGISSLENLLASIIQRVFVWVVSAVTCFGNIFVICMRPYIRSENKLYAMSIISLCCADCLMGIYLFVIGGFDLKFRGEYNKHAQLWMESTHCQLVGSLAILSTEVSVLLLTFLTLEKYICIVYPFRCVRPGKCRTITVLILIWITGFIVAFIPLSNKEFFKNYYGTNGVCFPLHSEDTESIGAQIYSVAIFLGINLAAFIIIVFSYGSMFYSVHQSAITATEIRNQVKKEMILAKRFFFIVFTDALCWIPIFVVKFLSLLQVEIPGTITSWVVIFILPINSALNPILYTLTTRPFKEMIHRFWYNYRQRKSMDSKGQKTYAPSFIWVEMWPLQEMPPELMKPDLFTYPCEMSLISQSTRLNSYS

Row | Compound | activity change, negative = inhibition
1 | Cc1ccccc1CN1C(=O)c2ccccc2Sc2ccc(C(=O)NCCCN3CCOCC3)cc21 | -22.1% (inactive) and -63.9% (active)
2 | O=C(N/N=C\C1CC=CCC1)c1ccc(Br)o1 (centres undefined) | 0.253% (inactive)
3 | CCOC(=O)c1c(NC(=O)CSc2nnc(Cc3csc(N)n3)n2C)sc(C)c1C | -1.84% (inactive)
4 | OCC(CO)(CO)NCc1ccc(-c2ccccc2)cc1 | -7.18% (inactive)
5 | COc1ccc(OC)c(CNC(=O)C2CCCN(c3nc4ccccc4o3)C2)c1 (centres undefined) | 24.2% (inactive)
6 | Cc1ccccc1OCc1ccc(-c2nc(C#N)c(N3CCCCC3)o2)o1 | -8.24% (inactive)
7 | CC(O)COc1ccccc1 (centres undefined) | 1.89% (inactive)
8 | COC(=O)/C=C(/C)N | 5.99% (inactive)
9 | CC(C)c1ccc(NC(=O)c2ccc3c(O)c(S(=O)(=O)c4ccccc4)c(=O)[nH]c3c2)cc1 | -14% (inactive)
10 | O=C(Nc1ccccc1Cl)N1CCC(CN2CCCC2)CC1 | 2.65% (inactive)
11 | O=C(CSc1ccc([N+](=O)[O-])cn1)Nc1ccc(N2CCOCC2)cc1 | -66.8% (active)
12 | CC(C)c1ccc(OCC(=O)N(Cc2ccc(N(C)C)cc2)C2CCS(=O)(=O)C2)cc1 (centres undefined) | -31.5% (inactive)
13 | O=C(C1CCC(Cn2c(=O)c3sccc3n(Cc3ccccc3F)c2=O)CC1)N1CCCCC1 (centres undefined) | -8.5% (inactive)
14 | COc1ccccc1N1CCN(CCCNC(=O)c2cnn(-c3ccccc3Cl)c2C2CCN(C(=O)OC(C)(C)C)CC2)CC1 | -27.8% (inactive)
15 | O=C(NCc1cccnc1)c1cn(-c2ccccc2)nc1-c1cccs1 | -17.9% (inactive)
16 | COc1ccc(CCC(=O)NCCc2csc(-c3ccc(Cl)cc3)n2)cc1 | -21.7% (inactive)
17 | Cc1cc(C)cc(NC(=O)Cn2nc(N3CCN(c4ccccc4)CC3)ccc2=O)c1 | -7.03% (inactive)
18 | CCOC(=O)c1c(C)oc2nc(C)nc(N(CC(C)C)CC(C)C)c12 | -27.5% (inactive)
19 | CC1(C)CC(=O)C=C(N2CCOCC2)C1 | -12.6% (inactive)
20 | Cc1ccc(-n2ncc3c(NCCCn4ccnc4)ncnc32)cc1Cl | -9.38% (inactive)
21 | O=C(Nc1cccc(Cl)c1)c1csnn1 | -3.98% (inactive)
22 | O=C(Cn1cc(-c2nnnn2-c2ccc(Cl)cc2)c(=O)c2ccccc21)c1ccccc1 | -98.5% (active)

Row | Compound | activity change, negative = inhibition
23 | COc1ccc(CCNC(=O)c2ccc3c(c2)nc(C)n3-c2ccc(Br)cc2)cc1OC | -27.1% (inactive)
24 | Cc1ccc(C2CCN(C(=O)c3cnn(-c4ccccc4Cl)c3C3CCN(C(=O)OC(C)(C)C)CC3)C2)cc1 (centres undefined) | -70.8% (active)
25 | Cc1ccc(C(C(=O)NCC2CCCO2)N(C(=O)c2snc(C(N)=O)c2N)c2ccc(C(C)C)cc2)o1 (centres undefined) | -74% (active)
26 | CC(=N\NC(=O)c1cc(Br)ccc1O)/C(=N/O)C(=O)Nc1ccccc1 | -80.9% (active)
27 | Cc1c(C)n(Cc2ccc(Cl)cc2)c2ccc(C(=O)NCCc3ccc(S(N)(=O)=O)cc3)cc12 | -10.3% (inactive)
28 | Cc1cc(NC(=O)CSCC(=O)NC(C)c2ccccc2)no1 (centres undefined) | 3.67% (inactive)
29 | CCOC(=O)c1ccc(NC(=O)c2c(NCc3cccc(OC)c3)sc3c2CCC3)cc1 | -35.6% (inactive)
30 | COc1cc(/C=C/C(N)=O)cc(OC)c1OC | -9.25% (inactive)
31 | CCC(Sc1nc2n[nH]c(C)c2c(=N)n1-c1ccccc1Cl)C(=O)N(CC)CC (centres undefined) | -33.6% (inactive)
32 | CC1(C(=O)N/N=C/c2cc3c(cc2Br)OCO3)CC1(Br)Br (centres undefined) | -82.7% (active)
33 | C=C(C)COc1ccc(-c2ncncc2-c2ccc(OC)cc2)c(O)c1 | -10.6% (inactive)
34 | CCCC12CN3CC(CCC)(CN(C1)C3c1c[nH]c3ccc(OC)cc13)C2=O (centres undefined) | -18.6% (inactive)
35 | Cn1c(C(=O)N2CCC(C(=O)N3CCN(c4ccccc4)CC3)CC2)cc2sccc21 | -7.62% (inactive)
36 | Cc1c(C)n(Cc2ccc(Cl)cc2)c2ccc(C(=O)N3CCN(c4ccccc4F)CC3)cc12 | -18.8% (inactive)
37 | O=C(CCN1CCN(C/C=C/c2ccccc2)CC1)Nc1ccccc1Cl | 3.3% (inactive)
38 | NCC[C@H](O)C(=O)N[C@@H]1C[C@H](N)[C@@H](O[C@H]2O[C@H](CN)[C@@H](O)[C@H](O)[C@@H]2O)[C@H](O)[C@@H]1O[C@H]1O[C@H](CO)[C@@H](O)[C@H](N)[C@@H]1O | -6.65% (inactive)
39 | CC1(C)CC(N2CCN(C(c3ccccc3)c3ccccc3)CC2)=CC(=[N+]2CCCCC2)C1 | -86.5% (active)
40 | O=C(CC1N=C2c3ccccc3N=C(SCc3ccc(F)cc3)N2C1=O)NCc1cccs1 (centres undefined) | -7.63% (inactive)
41 | O=C1/C(=C/c2ccc(F)cc2)SC(=S)N1CCCC(=O)N1CCCCC1CCO (centres undefined) | -99.6% (active)
42 | CCN(CC)c1ccc(NS(=O)(=O)c2cc(-c3cc(C)no3)ccc2C)c(C)c1 | -32.3% (inactive)
43 | Cc1cccc(-n2ncc(C(=O)N3CCN(c4ccc(Cl)cc4)CC3)c2C2CCN(C(=O)OC(C)(C)C)CC2)c1 | -19.9% (inactive)
44 | CCCN1CCc2nc(N3CCN(C)CC3)ncc2C1 | 3.24% (inactive)
